F508del corr: CFTR F508del correction in bronchial cells. CFBE cells, YFP halide quenching; stimulated with forskolin plus potentiator P3; % fluorescence drop versus neutral controls. activity (quench increase), % at 7.58 µM. actives 0.36% (n = 350,000);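 active = mean added fluorescence quench of at least 8% versus neutral control, with both replicates also reaching 8%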;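 also: cells transiently co-express mutant CFTR-F508del with the halide-sensitive YFP; corrector assay measuring rescue of mutant channel to the surface after 24 h compound exposure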
Ecoli rRNA inh: inhibitors of bacterial rRNA selective over humanized ribosomes; E. coli WT GFP vs humanized-ribosome RFP mutants, fluorescence, 24 h; active compounds read low; DMSO median 0, no signal -100; GFP signal change (wild-type ribosome), % (test concentration not listed); actives 1.6% (n = 350,000); AID 720706;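 active = significant combined selectivity score with lowered wild-type GFP, culture density cut under 30%, mutant RFP and density less affected; inactive = any of these conditions unmet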
ARNT-TACC3 inh: ARNT/TACC3 interaction disruption. Q9Y6A5. AlphaScreen His-ARNT PAS-B/GST-TACC3 binding, luminescence; TACC3 fragment carries E629A point mutation. inhibition, % at 9.99 µM. actives 0.66% (n = 390,000). AID 623870;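 active = mean inhibition of replicates at least 50% and at least half of replicates each reaching 50%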;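 also: 0% = complete ARNT plus TACC3 wells and 100% = ARNT alone without TACC3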
ERAP1 HTS inh: ERAP1 (human) enzyme inhibition. Q9NZ08. recombinant ERAP1, Leu-AMC fluorescence, 60 min. inhibition, % at 10.7 µM. actives 0.15% (n = 340,000);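 active = mean replicate inhibition of at least 30%, or all replicates individually reaching that 30% level; inactive = mean below 30% and not every replicate reaching it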;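 also: 0% = neutral control wells and 100% = L-leucinethiol positive control wells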
PvdQ acylase: P. aeruginosa PvdQ acylase inhibition; actives 0.063% (n = 340,000); purified PvdQ acylase, fluorescence plate reader; inhibition, % at 10 µM; in the data active = inhibition above about 30%, passing the limit was not always enough;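 also: 0% = vehicle neutral wells and 100% = reference inhibitor wells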
ARNT Alpha ctr: counter-screen for ARNT/TACC3 inhibitors: AlphaScreen artifacts; shares compounds with ARNT-TACC3 inh; His-ARNT PASB-GST AlphaScreen artifact counter-screen, luminescence; AC50, µM (highest dose often 68 µM), for inactives: at the top dose activity change, negative = signal decrease; actives 50% (n = 1,200); AID 651705;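 active = every separate test run was called active for a drop in luminescence, with AC50 within twice the top valid dose, actives reach about 71 µM in these data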
Active calls of the source: *; nt = no result shown; [ ] = another dose, or the depositor's remark. Rows were chosen to be rich in hits. Some 2.1% of all compounds tested hit in one or more screens of this group.

SMILES | F508del corr | Ecoli rRNA inh | ARNT-TACC3 inh | ERAP1 HTS inh | PvdQ acylase | ARNT Alpha ctr
CCOC(=O)c1c(C)[nH]c2cc(Br)c(O)cc12 | nt | nt | 0 | nt | -9 | nt
CC(Oc1ccc(Br)cc1)C(=O)Nc1nc(-c2ccccn2)cs1 (stereo not given) | -2 | -68 | 29 | 0 | -12 | nt
O=C(c1cccc([N+](=O)[O-])c1)c1ccccn1 | 2 | 8 | 0 | nt | 0 | nt
Nc1nc(NC(=O)c2ccccc2)nn1-c1ccccc1 | -3 | -2 | 3 | 6 | -18 | nt
NS(=O)(=O)c1ccc(CCNC(=O)c2cc(-c3cc(Cl)ccc3O)n[nH]2)cc1 | 1 | -49 | 1 | 2 | -1 | nt
CCOC(=O)c1c(N)sc(C(=O)Nc2ccccc2)c1C | 0 | -25 | 10 | 1 | 6 | nt
Cc1ccccc1CNC(=O)c1cc(-c2ccccc2)on1 | nt | nt | nt | nt | nt | 2%[38 µM]
C[C@H]1CN([C@@H](C)CO)S(=O)(=O)c2ccc(C#Cc3ccccn3)cc2O[C@H]1CN(C)C(=O)C1CC1 | -1 | -5 | 26 | 1 | nt | nt
C/C=C/c1ccc([C@@H]2[C@@H](CN(C)C(=O)c3ccccn3)N(C(C)=O)[C@H]2CO)cc1 | -1 | 0 | 1 | nt | nt | nt
Cc1cc(Br)cn2c(Cc3cccc(F)c3)c(-c3ccc(F)cc3)nc12 | -1 | -22 | nt | 1 | nt | nt
O=C(NCCCn1ccnc1)c1cc2cc([N+](=O)[O-])ccc2oc1=O | nt | nt | 54* | nt | -2 | 3%
CNC(=S)N/N=C(\C)c1ccc(-n2ccnc2)cc1 | nt | nt | 5 | nt | 4 | nt
Cc1cc(O)c(-c2cc(C(=O)Nc3cccnc3)[nH]n2)cc1C | -4 | 2 | -2 | 5 | 2 | nt
Nc1ccccc1C(=O)N=Nc1[nH]c(N)c2ccccc12 | 1 | -17 | 62* | 2 | -9 | 56µM*
CCOc1cc(CNCc2ccccn2)cc(Cl)c1OCC | -1 | 1 | 53* | 1 | -18 | -21%
CCc1ccc2nc(Nc3nc(COC)cc(=O)[nH]3)nc(C)c2c1 | -1 | 18 | 1 | -3 | -15 | nt
C[C@H](CO)N1C[C@H](C)[C@@H](CN(C)CC2CCCCC2)Oc2ccc(NC(=O)CCCN(C)C)cc2CC1=O | 3 | 4 | 0 | 2 | nt | nt
O=c1oc2ccccc2c(NCc2ccccc2)c1[N+](=O)[O-] | 2 | -21 | -7 | 3 | -11 | nt
Cc1noc(C)c1S(=O)(=O)Nc1ccc2c(c1)C(=O)N([C@H](C)CO)C[C@@H](C)[C@@H](CN(C)Cc1ccccc1)O2 | 2 | 1 | 17 | -1 | nt | nt
N#Cc1ccsc1NC(=O)c1ccccn1 | nt | nt | 64* | nt | 1 | -11%
O=C(CN1CC(=O)Oc2ccccc21)OCC(=O)c1ccccc1 | nt | nt | 54* | nt | -7 | 8.3µM*
Oc1ccccc1C(Nc1nccs1)c1ccc2cccnc2c1O (stereo not given) | 2 | -2 | 61* | 0 | -8 | 12µM*
O=C(c1cc(-c2ccccc2)on1)N1CCC(CO)CC1 | nt | nt | nt | nt | nt | -2%[38 µM]
COc1cccc(CNCc2ccccn2)c1OC | nt | nt | 61* | nt | -5 | -5%
COc1ccc(Nc2nc(C(=O)N3CCc4ccccc4C3)cs2)cc1 | 0 | -48 | 7 | -9 | -7 | nt
C[C@@H]1CN([C@@H](C)CO)C(=O)c2ccccc2-c2ccccc2CO[C@@H]1CN(C)C(=O)CCN(C)C | -2 | 5 | 3 | -2 | nt | nt
COc1ccc(OC)c(-c2cc(C(=O)N3CCN(c4ncccn4)CC3)c3ccccc3n2)c1 | nt | nt | 51* | nt | -17 | -37%
CO[C@@H]1CN(C)C(=O)c2ccc(NC(=O)c3ccccn3)cc2OC[C@@H](C)N(C(=O)C2CC2)C[C@H]1C | 1 | nt | 57* | -2 | nt | 32µM*
O=C(Nc1nnc(-c2ccccc2)s1)c1cc(-c2ccccc2)on1 | nt | nt | nt | nt | nt | -7%[38 µM]
c1ccc(-c2nc(NCC3CC3)nc3ccsc23)cc1 | -2 | nt | nt | -2 | nt | nt

Compound activity from PubChem BioAssay.
